Results reported in the supplement of paper PMC6555819.

What was measured:
Test in all cases: PBM binding z-score (relative to random genomic background probes); higher = stronger binding; sequences stand for … in GC…GCGATTGACAGCGTAGAATGAAGG
[1] = system: LXRa homodimer (NR concentration 270 nM)
Summary of the method: (§1)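 Ligand-free nuclear receptor dimers were applied to custom Agilent 4×180K protein-binding microarrays whose double-stranded probes carried direct-repeat seeds, single-nucleotide variants, half-site ablations and random human genomic background sequences in 34-nt variable regions. Incubation lasted 1 h. Binding z-scores were computed against the random background probes from regression-normalized fluorescence.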

[2] = system: LXRb homodimer (NR concentration 270 nM)
Summary of the method: as §1

[3] = system: PPARa:RXRa (NR concentration 270 nM, RXRa partner concentration 90 nM)
Summary of the method: as §1

[4] = system: PPARg:RXRa (NR concentration 180 nM, RXRa partner concentration 90 nM)
Summary of the method: as §1

[5] = system: PPARg:RXRa 270nM:90nM, anti-RXR (NR concentration 270 nM, RXRa partner concentration 90 nM)
Summary of the method: as §1

[6] = system: PPARg:RXRa 30nM:10nM, anti-RXR (NR concentration 30 nM, RXRa partner concentration 10 nM)
Summary of the method: as §1

[7] = system: PPARg:RXRa 90nM:30nM, anti-RXR (NR concentration 90 nM, RXRa partner concentration 30 nM)
Summary of the method: as §1

[8] = system: PPARg:RXRa DBDmut IVT, anti-RXR (DBD mutation: RXRa K156A/R161A, NR concentration 270 nM, RXRa partner concentration 90 nM)
Summary of the method: as §1

[9] = system: LXRa:RXRa (NR concentration 270 nM, RXRa partner concentration 90 nM)
Summary of the method: as §1

With CGTCTAAGGTCATAGGAGGTCAGTGAAGACAGAT as the sequence, how does the PBM binding z-score [1] read?
Its PBM binding z-score is 5.68.

What about the PBM binding z-score [2] of the same sequence?
Its PBM binding z-score is 1.55.

And the PBM binding z-score [3]?
The PBM binding z-score was 6.24.

And the PBM binding z-score [4]?
The PBM binding z-score was 6.42.

And the PBM binding z-score [5]?
Its PBM binding z-score is 6.7.

What about the PBM binding z-score [6] of the same sequence?
The PBM binding z-score was 3.31.

And the PBM binding z-score [7]?
The PBM binding z-score was 5.55.

What about the PBM binding z-score [8] of the same sequence?
Its PBM binding z-score is 3.95.

ACTTAAGGGTCAACGAGGTTATAGCACGCGTATA was tested. Which PBM binding z-score [9] did it give?
The PBM binding z-score was 6.42.

What about the PBM binding z-score [1] of the same sequence?
Its PBM binding z-score is 1.86.

What about the PBM binding z-score [2] of the same sequence?
Its PBM binding z-score is 1.21.

And the PBM binding z-score [4]?
Its PBM binding z-score is 7.09.

And the PBM binding z-score [5]?
Its PBM binding z-score is 6.95.

And the PBM binding z-score [6]?
The PBM binding z-score was 3.18.

What about the PBM binding z-score [7] of the same sequence?
Its PBM binding z-score is 5.51.

And the PBM binding z-score [8]?
Its PBM binding z-score is 3.78.

CGAACGAGGTCAAAGGACAGTGAAAGGCGACGTA was tested. Which PBM binding z-score [9] did it give?
The PBM binding z-score was 5.87.

And the PBM binding z-score [1]?
The PBM binding z-score was 0.528.

And the PBM binding z-score [2]?
The PBM binding z-score was 1.21.

And the PBM binding z-score [4]?
Its PBM binding z-score is 8.64.

What about the PBM binding z-score [5] of the same sequence?
Its PBM binding z-score is 7.62.

And the PBM binding z-score [6]?
Its PBM binding z-score is 5.48.

What about the PBM binding z-score [7] of the same sequence?
The PBM binding z-score was 8.31.

What about the PBM binding z-score [8] of the same sequence?
The PBM binding z-score was 5.27.

CGAACTAGGTCGAGGACAGTGAATCTCCGCACGC was tested. Which PBM binding z-score [9] did it give?
Its PBM binding z-score is -0.0944.

And the PBM binding z-score [1]?
The PBM binding z-score was -0.716.

And the PBM binding z-score [2]?
The PBM binding z-score was -0.651.

What about the PBM binding z-score [4] of the same sequence?
The PBM binding z-score was 2.03.

What about the PBM binding z-score [5] of the same sequence?
Its PBM binding z-score is 1.98.

What about the PBM binding z-score [6] of the same sequence?
Its PBM binding z-score is 0.0747.

And the PBM binding z-score [7]?
Its PBM binding z-score is 1.23.

And the PBM binding z-score [8]?
The PBM binding z-score was 5.71.

Which PBM binding z-score [9] does the source give for TAGCCTAGGGCATTCAGGGGCCAGTATAGAAAGC here?
The PBM binding z-score was -0.052.

What about the PBM binding z-score [1] of the same sequence?
The PBM binding z-score was -0.233.

And the PBM binding z-score [2]?
The PBM binding z-score was -0.352.

And the PBM binding z-score [4]?
Its PBM binding z-score is 0.0283.

What about the PBM binding z-score [5] of the same sequence?
Its PBM binding z-score is -0.154.

And the PBM binding z-score [6]?
Its PBM binding z-score is -0.552.

And the PBM binding z-score [7]?
The PBM binding z-score was -0.385.

And the PBM binding z-score [8]?
The PBM binding z-score was -0.268.

TAGCCTAGTTCATTCAGGGGCCAGTATAGAAAGC was tested. Which PBM binding z-score [9] did it give?
Its PBM binding z-score is 0.593.

What about the PBM binding z-score [1] of the same sequence?
Its PBM binding z-score is 0.155.

And the PBM binding z-score [2]?
The PBM binding z-score was 0.584.

And the PBM binding z-score [4]?
Its PBM binding z-score is 0.203.

What about the PBM binding z-score [5] of the same sequence?
The PBM binding z-score was 0.273.

And the PBM binding z-score [6]?
Its PBM binding z-score is -0.157.

What about the PBM binding z-score [7] of the same sequence?
The PBM binding z-score was 0.0192.

And the PBM binding z-score [8]?
Its PBM binding z-score is 1.65.

What does the source list for CGTCCAAGGTCGAAGGTCAGTGAAGAGATGACGG?
PBM binding z-score [9]: 3.14; PBM binding z-score [1]: 0.000668; PBM binding z-score [2]: -0.645; PBM binding z-score [4]: 5.43; PBM binding z-score [5]: 5.79; PBM binding z-score [6]: 3.26; PBM binding z-score [7]: 5.18; PBM binding z-score [8]: 0.518

With CCTTACGGGTCCCTCCAGGTTATAGCATCGGAGT as the sequence, how does the PBM binding z-score [9] read?
The PBM binding z-score was -0.148.

And the PBM binding z-score [1]?
Its PBM binding z-score is -0.112.

And the PBM binding z-score [2]?
Its PBM binding z-score is -0.475.

What about the PBM binding z-score [4] of the same sequence?
The PBM binding z-score was -0.172.

And the PBM binding z-score [5]?
Its PBM binding z-score is -0.6.

And the PBM binding z-score [6]?
Its PBM binding z-score is -0.679.

What about the PBM binding z-score [7] of the same sequence?
The PBM binding z-score was -0.697.

What about the PBM binding z-score [8] of the same sequence?
Its PBM binding z-score is -1.14.

Which PBM binding z-score [1] does the source give for CGTACAAGGTCAAAGGTCAGTGAAGAGATGACGG here?
The PBM binding z-score was 3.43.

What about the PBM binding z-score [2] of the same sequence?
Its PBM binding z-score is 2.4.

What about the PBM binding z-score [3] of the same sequence?
The PBM binding z-score was 7.11.

What about the PBM binding z-score [5] of the same sequence?
The PBM binding z-score was 10.1.

What about the PBM binding z-score [6] of the same sequence?
Its PBM binding z-score is 11.2.

What about the PBM binding z-score [7] of the same sequence?
Its PBM binding z-score is 11.9.

What about the PBM binding z-score [8] of the same sequence?
The PBM binding z-score was 5.32.

How did the PBM binding z-score [1] turn out when ATCGAAAGGTCAAGGTGAGTATAGAGAAAGGGAA was run?
Its PBM binding z-score is 2.78.

What about the PBM binding z-score [2] of the same sequence?
The PBM binding z-score was 3.58.

And the PBM binding z-score [4]?
The PBM binding z-score was 8.08.

And the PBM binding z-score [5]?
The PBM binding z-score was 7.77.

What about the PBM binding z-score [6] of the same sequence?
Its PBM binding z-score is 5.24.

What about the PBM binding z-score [7] of the same sequence?
Its PBM binding z-score is 7.07.

What about the PBM binding z-score [8] of the same sequence?
Its PBM binding z-score is 3.34.
